Screening data from PubChem.
An excerpt weighted towards active compounds, which were near 7.4% of everything screened.
Luciferase inh = blocks purified firefly luciferase enzyme activity. AID 1347043. purified P. pyralis luciferase, luminescence, biochemical. Potency, µM (highest dose often 115 µM), most hits filed as inhibitors. 2.5% of 76,000 active; note: nearly all actives have a fitted effect of over 65% in size
Target sequence (P08659 whole entry, looked up): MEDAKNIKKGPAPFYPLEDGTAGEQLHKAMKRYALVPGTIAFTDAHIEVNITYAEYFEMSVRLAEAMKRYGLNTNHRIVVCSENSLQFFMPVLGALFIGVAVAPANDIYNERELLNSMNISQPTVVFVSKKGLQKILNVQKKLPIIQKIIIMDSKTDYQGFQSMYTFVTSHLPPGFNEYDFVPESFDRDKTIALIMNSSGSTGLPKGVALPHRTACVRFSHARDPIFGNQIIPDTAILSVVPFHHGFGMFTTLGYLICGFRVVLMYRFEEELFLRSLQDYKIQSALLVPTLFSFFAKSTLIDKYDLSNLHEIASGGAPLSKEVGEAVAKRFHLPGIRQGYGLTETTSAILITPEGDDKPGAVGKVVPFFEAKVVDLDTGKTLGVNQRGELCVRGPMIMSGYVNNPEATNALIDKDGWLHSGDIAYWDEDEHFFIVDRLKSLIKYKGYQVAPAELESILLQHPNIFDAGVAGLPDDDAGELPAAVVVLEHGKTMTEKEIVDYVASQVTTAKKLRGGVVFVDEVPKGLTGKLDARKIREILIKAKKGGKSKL
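Inhibitors were tested against purified firefly luciferase in a biochemical, low-substrate format (both substrates at 10uM) and luminescence measured with a CCD imager.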
NPR1 antag = human Npr1 receptor antagonism. HEK293 hNpr1 GloSensor cGMP, ANP-stimulated luminescence. 1.6% of 76,000 active. Potency, µM (titrated, usually from 46.3 µM), inactives show at the highest dose activity change, negative = inhibition, hits mostly inhibitors; calls by dose curve; note: nearly all actives have a fitted effect of over 60% in size
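Compound pre-incubated 30 min at room temperature on GloSensor-loaded HEK293 cells stably carrying hNpr1 and the pGS-40F cGMP biosensor. Stimulation uses hNppA at 0.1 nM final; luminescence is taken at baseline and 20 min post-agonist.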
SNCA viab count = cell viability loss counter-screen; HEK-293-SNCA-luc viability, GF-AFC fluorescence, 24 h; 0.12% of 150,000 active; Potency, µM (top dose mostly 57.1 µM), for inactives: at the highest dose activity change, negative = cytotoxicity, usual class: cytotoxic;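 note: 0% = DMSO-treated cells and -100% = medium-only wells without cells; nearly all actives have a fitted effect of over 30% in size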
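Cytotoxicity counterscreen: after 24 h compound treatment of genome-edited SNCA-luciferase HEK-293 cells, live-cell protease substrate GF-AFC read by fluorescence after 30 min; activity scaled between DMSO (0%) and medium-only (-100%), curves Hill-fitted.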
3T3 cytotox = cytotoxic compounds in NIH 3T3 cells | NIH 3T3 viability, CellTiter-Glo ATP luminescence, 48-72 h | Potency, µM (titrated, usually from 96.7 µM), without a hit: at the highest dose activity change, negative = cytotoxicity, actives largely listed as inhibitors | 4.3% of 94,000 active; note: nearly all actives have a fitted effect of over 55% in size
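Viability of NIH 3T3 cells after 48 or 72 hr compound treatment at 37 °C was assessed by CellTiter-Glo, with luminescence imaged following a 10 min room-temperature step.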
SNCA expr inhib = reduces expression of the alpha-synuclein gene; HEK-293 SNCA-luciferase knock-in, luminescence, 24 h; Potency, µM (doses to about 57.2 µM), inactives show at the top dose activity change, negative = inhibition, actives largely listed as inhibitors; 0.17% of 140,000 active; AID 1671194;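 note: plate controls were DMSO cells for no effect and cell-free wells for full effect; nearly all actives have a fitted effect of over 45% in size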
HEK293 tox = HEK 293 cell cytotoxicity | HEK 293 viability, ATP luminescence (CellTiter-Glo), 48-72 h | Potency, µM (doses to about 115 µM), for inactives: top-dose activity change, negative = cytotoxicity, actives largely listed as inhibitors | 6.6% of 94,000 active | AID 1345083; note: nearly all actives have a fitted effect of over 60% in size
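Pintool-delivered compounds were incubated with HEK 293 cells (250 cells/well) at 37 degree Celsius for 48 or 72 hr. ATP-dependent luminescence (CellTiter-Glo) then reported remaining viable cells.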
Active calls of the source: *; ! = not active in a repeat; [ ] = remark or other dose. Unless noted, calls come from the whole dose curve; as a rule, active = well fitted curve in the direction sought with a large enough effect; inconclusive = small, poorly fitted or top-dose-only effect, or another doubt; inactive = no such curve, though single readings can be large; an effect the other way counts as inactive or inconclusive. Unless noted, % is set by controls: 0 for no effect and ±100 for the full control effect; potency is the fitted concentration of half-maximal effect.

What do the screens show for `Cn1ncc(N2CCCC(CC(=O)Nc3cccc(F)c3)C2)cc1=O` (stereo not given)?
Luciferase inh: inactive; NPR1 antag: 2.2%; SNCA viab count: 0.4%; 3T3 cytotox: inconclusive; SNCA expr inhib: 19.2%; HEK293 tox: -19.2%

What do the screens show for `COc1ccccc1Nc1ccnc(N2CCCC(C(=O)NCCCc3ccccc3)C2)n1` (stereo not given)?
SNCA viab count: 0.5%[12.5 µM]; 3T3 cytotox: inconclusive; SNCA expr inhib: 2.2%; HEK293 tox: 50.1µM*

Results for O=C(Nc1cccnc1)c1nc2c(o1)CCN(CCCc1ccccc1)CC2 ?
Luciferase inh: inactive; NPR1 antag: -2.7%[70.6 µM]; SNCA viab count: -2.1%[87.6 µM]; 3T3 cytotox: inconclusive; SNCA expr inhib: 1.5%[87.6 µM]; HEK293 tox: inconclusive

Results for COc1ncccc1-c1cnc2n[nH]c(-c3ccc(F)cc3C)c2n1 ?
Luciferase inh: inactive; NPR1 antag: -14.7%[70.6 µM]; SNCA viab count: -8.8%[87.6 µM]; 3T3 cytotox: 31.6µM*; SNCA expr inhib: -16.3%[87.6 µM]; HEK293 tox: inconclusive

How did O=C(CN1C(=O)NC(c2ccc(Cl)cc2)C2=C1COC2=O)Nc1ccc2c(c1)OCO2 (stereo not given) do in these assays?
Luciferase inh: inactive; NPR1 antag: -10.2%; SNCA viab count: 0.8%; 3T3 cytotox: inconclusive; SNCA expr inhib: inconclusive; HEK293 tox: inconclusive

What do the screens show for `COCCNC(=O)c1coc(COc2ccc3c(c2)C(c2ccc(C)cc2)N(C(=O)C2CC2)CC3)n1` (stereo not given)?
Luciferase inh: inactive; NPR1 antag: 2.0%; SNCA viab count: 8.5%; 3T3 cytotox: inconclusive; SNCA expr inhib: -5.3%; HEK293 tox: 25.1µM*

Results for O=C(NC1CCN(c2nccc(Nc3ccccc3Cl)n2)CC1)c1ccccc1Cl ?
SNCA viab count: -19.5%; 3T3 cytotox: inconclusive; SNCA expr inhib: -12.8%; HEK293 tox: 39.8µM*

How did Cc1ccc(C2Cn3nnc(C(=O)N4CCC(C(=O)NC5CCCCC5)CC4)c3CO2)cc1 (stereo not given) do in these assays?
Luciferase inh: inconclusive; NPR1 antag: -0.1%; SNCA viab count: 2.9%; 3T3 cytotox: inactive; SNCA expr inhib: 54.7%; HEK293 tox: 8.4%

What do the screens show for `COc1ccccc1-c1ccnc(-c2nnc(C)n2Cc2ccccc2)c1`?
Luciferase inh: inconclusive; NPR1 antag: -1.0%[70.6 µM]; SNCA viab count: -10.1%[87.6 µM]; 3T3 cytotox: inconclusive; SNCA expr inhib: -22.9%[87.6 µM]; HEK293 tox: 70.8µM*

Results for COc1ccc2nc3n(c2c1)[C@@H](CNCc1cnc2ccccc2c1)COC3 ?
Luciferase inh: inactive; NPR1 antag: -14.7%[70.6 µM]; SNCA viab count: -16.5%[87.6 µM]; 3T3 cytotox: -25.4%[138 µM]; SNCA expr inhib: -1.8%[87.6 µM]; HEK293 tox: -27.2%[172 µM]

What do the screens show for `COC(=O)[C@@H]1Cc2c([nH]c3ccccc23)[C@H]2C[C@@H](NCCCn3ccnc3)C[C@@H](c3ccc(F)cc3)N21`?
Luciferase inh: inactive; NPR1 antag: -2.0%; SNCA viab count: -24.8%; 3T3 cytotox: 25.1µM*; SNCA expr inhib: -2.2%; HEK293 tox: 25.1µM*

How did CC(C)CNC(=O)c1coc(COc2ccc3c(c2)C(c2ccccc2)N(C(=O)C(C)C)CC3)n1 (stereo not given) do in these assays?
Luciferase inh: inactive; NPR1 antag: -15.8%; SNCA viab count: -9.4%; 3T3 cytotox: 39.8µM*; SNCA expr inhib: 0.7%; HEK293 tox: inconclusive

How did Cc1cc(Cn2cc3c4c(cccc42)[C@H](CC(C)C)N[C@H](C(=O)NCC2CC2)C3)no1 do in these assays?
Luciferase inh: inactive; NPR1 antag: -6.4%[70.6 µM]; SNCA viab count: inconclusive; 3T3 cytotox: 89.1µM*; SNCA expr inhib: inconclusive; HEK293 tox: 79.4µM*

What do the screens show for `COCCN1CCCN(C(=O)c2cccc(Cl)c2)c2ccccc21`?
Luciferase inh: inactive; NPR1 antag: -5.2%; SNCA viab count: 7.5%; 3T3 cytotox: inconclusive; SNCA expr inhib: inconclusive; HEK293 tox: 44.7µM*

Results for O=C(NCc1ccc(F)c(F)c1)c1ccc2nnc(Cc3ccc(Cl)cc3)n2c1 ?
SNCA viab count: -23.2%; 3T3 cytotox: 35.5µM*; SNCA expr inhib: -11.0%; HEK293 tox: inconclusive

Results for COc1ccc(F)cc1-c1cccc(C(=O)O)c1 ?
SNCA viab count: 1.9%[87.6 µM]; 3T3 cytotox: -9.8%[138 µM]; SNCA expr inhib: 20.4%[87.6 µM]; HEK293 tox: -3.6%[172 µM]

How did O=C(c1ccc(CSc2nc3ccncc3n2Cc2ccc(F)cc2)cc1)N1CCCCCC1 do in these assays?
SNCA viab count: -19.4%; SNCA expr inhib: -10.7%

What do the screens show for `CCCNC(=O)CCc1ccc2c(c1)CN(C(=O)NCC)CCO2`?
Luciferase inh: inactive; NPR1 antag: 2.3%; SNCA viab count: 4.9%[12.5 µM]; 3T3 cytotox: -11.6%; SNCA expr inhib: 31.3%; HEK293 tox: 1.1%

What do the screens show for `CC(=O)N1CCN(CCCn2nc3n(c2=O)CCCC3)CC1`?
3T3 cytotox: -1.1%[138 µM]; HEK293 tox: inactive

Results for Cc1ccc([S+](=O)([O-])N2CCC(N3CCCNC3=O)CC2)cc1 ?
Luciferase inh: inactive; NPR1 antag: 1.1%; SNCA viab count: 7.3%; 3T3 cytotox: -3.8%; SNCA expr inhib: 4.3%; HEK293 tox: 0.1%

How did c1ccc(CN2CCC(Oc3nccnc3N3CCc4ccccc43)C2)nc1 (stereo not given) do in these assays?
Luciferase inh: inactive; NPR1 antag: 0.1%; SNCA viab count: -12.9%; 3T3 cytotox: inconclusive; SNCA expr inhib: inconclusive; HEK293 tox: 39.8µM*

What do the screens show for `C[C@@H]1[C@H]2[C@H](O[C@@H]3O[C@H](CO)[C@@H](O)[C@H](O)[C@H]3O)OC=C(C(=O)O)[C@H]2C[C@@H]1O`?
SNCA viab count: -41.7%

Results for Cc1cnc(NC(=O)c2ccc3c(c2)OCCN(c2ccccc2)C3)s1 ?
Luciferase inh: inconclusive; NPR1 antag: -16.0%[70.6 µM]; SNCA viab count: -9.5%[87.6 µM]; 3T3 cytotox: inconclusive; SNCA expr inhib: 18.7%[87.6 µM]; HEK293 tox: inconclusive

Results for COCCNc1cc(-c2cccc(C(F)(F)F)c2)nc2c(C)noc12 ?
Luciferase inh: inactive; NPR1 antag: -0.2%[70.6 µM]; SNCA viab count: inconclusive; 3T3 cytotox: inconclusive; SNCA expr inhib: -3.6%[87.6 µM]; HEK293 tox: 89.1µM*

How did COc1ccccc1Nc1ccnc(N2CCN(C(=O)c3ccccc3Cl)CC2)n1 do in these assays?
SNCA viab count: inconclusive; 3T3 cytotox: 39.8µM*; SNCA expr inhib: inconclusive; HEK293 tox: inconclusive

Results for Cc1cc(C)cc(-c2ccc(CN3CCCC3C(=O)NC(C)C)cc2)c1 (stereo not given) ?
SNCA viab count: -13.2%; 3T3 cytotox: inconclusive; SNCA expr inhib: -11.3%; HEK293 tox: 50.1µM*
